PubChem BioAssay AID504652 (National Center for Advancing Translational Sciences (NCATS), 2011)
Screen size: about 360,000 compounds; about 11,000 (3.1%) were called active. For the sample, actives were picked, then their nearest neighbours and some compounds at random. Values without a mark were called inactive. Cut-off read from the data, not from the text of the source: active = activity change below about -30%; inactive = the rest.

Target: D(1A) dopamine receptor (Homo sapiens) (UniProt P21728)
Assay: Antagonist of Human D 1 Dopamine Receptor: qHTS
Conditions: HEK293 TREx D1 cells, calcium flux, dopamine EC80; at 10 µM; active compounds read low
Method in brief: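 After overnight tetracycline induction at 30 C, force-coupled D1 HEK293 cells took up a no-wash calcium dye at room temperature. Compounds were added and monitored 180 s, and the response to EC80 dopamine was then recorded.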
% is set by controls: 0 for no effect and ±100 for the full control effect.

Sequence of D(1A) dopamine receptor (Homo sapiens) (P21728 whole entry, looked up): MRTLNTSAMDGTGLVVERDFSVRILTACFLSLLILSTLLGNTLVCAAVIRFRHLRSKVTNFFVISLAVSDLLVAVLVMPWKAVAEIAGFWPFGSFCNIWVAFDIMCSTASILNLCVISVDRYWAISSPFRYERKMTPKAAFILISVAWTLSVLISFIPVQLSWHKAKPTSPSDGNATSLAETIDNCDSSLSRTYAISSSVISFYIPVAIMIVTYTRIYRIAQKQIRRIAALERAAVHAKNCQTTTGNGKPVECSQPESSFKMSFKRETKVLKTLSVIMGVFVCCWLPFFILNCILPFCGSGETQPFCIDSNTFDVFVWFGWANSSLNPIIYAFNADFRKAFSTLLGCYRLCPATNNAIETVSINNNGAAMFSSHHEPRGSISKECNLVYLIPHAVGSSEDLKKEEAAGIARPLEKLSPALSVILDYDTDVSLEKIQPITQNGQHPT

SMILES | activity change, negative = inhibition
N#Cc1c(C(F)(F)F)cc(-c2ccccc2)nc1SCC(=O)N1CCOCC1 | 7.61%
N#Cc1cccc(Nc2c3c(nc4ccccc24)CCCC3)c1 | -36.2% (active)
CCOCCCNC(=O)c1c(NC(=O)c2nc(SC)ncc2Cl)sc2c1CCCC2 | -26.2%
COc1ccc(NS(=O)(=O)c2ccc(NC(=S)NC(=O)CC(C)C)cc2)cc1 | -6.91%
N#CN1CCC(NS(=O)(=O)c2cccc(F)c2)C1 (stereo not given) | -5.93%
CCC(=O)N1CCc2cc(Br)cc(S(=O)(=O)CCC(=O)N3CCN(c4ccc(F)cc4)CC3)c21 | -13.8%
CCOc1ccccc1NC(=O)Cn1c(=O)n(-c2cccc(C)c2)c(=O)c2c1c1cc(OC)ccc1n2C | 9%
CCOc1ccc(-c2n[nH]c3c2C(c2ccccc2OC)N(c2ccc(Br)cc2)C3=O)cc1 (stereo not given) | 9.65%
CCCC(=O)Nc1ccc2oc(-c3ccc(O)c(Br)c3)nc2c1 | -6.2%
N/C(=N\S(=O)(=O)c1ccc(Cl)cc1)N1CCOCC1 | -7.63%
CC(C)(COC(=O)Nc1ccccc1)COC(=O)Nc1ccccc1 | -3.78%
CSc1ccc(CCNC(=O)c2ccc3c(c2)nc2n3CCOC2)cc1 | 11.3%
CC1CCN(S(=O)(=O)c2ccc3c(c2)N(CC(=O)NCCc2ccccc2)C(=O)CO3)CC1 | 1.55%
O=C(COC(=O)c1ccco1)NCc1ccc(Cl)cc1 | -43.8% (active)
O=C(Cn1c(=O)n(Cc2cccs2)c(=O)c2cccnc21)Nc1ccc(F)cc1 | 2.03%
O=C(CN1CCN(Cc2ccc(Cl)cc2)C1=O)NCc1ccc(F)cc1 | 6.15%
COC(=O)COc1cccc2c(=O)n(CC(=O)NCCc3ccc(OC)c(OC)c3)ccc12 | 19.9%
COc1ccc(C)cc1NC(=O)COCc1cc(-c2cccs2)on1 | 15%
CCOC(=O)c1c(N)n(-c2cccc(C)c2C)c2nc3ccccc3nc12 | -1.89%
O=C(O)c1ccc(/C=C2\SC(=S)N(NC(=O)c3ccc(Br)cc3)C2=O)cc1 | -2.74%
Cn1nnnc1SCCCNCc1cccc(OCc2ccc(Cl)cc2)c1 | -15.2%
CCOC(=O)N1CCc2c(sc3c2c(=O)n(-c2ccc(CC)cc2)c(=O)n3C)C1 | 5.44%
CCc1ccc(Oc2coc3cc(OC(=O)c4cc5ccccc5oc4=O)ccc3c2=O)cc1 | -33.2% (active)
O=C(Nc1ccccc1)OCc1cc(-c2ccc(Cl)cc2)on1 | -32.2% (active)
CCc1cccc(C)c1NS(=O)(=O)c1ccc(-c2cc(C)no2)s1 | 24.4%
